Drawing on PubChem BioAssay (Tox21), this text covers Potency for 40 molecules.

SMILES strings stand for the structures. Results filed as inconclusive are left out. Where a call stands in place of a potency, no number is given. More than one record can exist for a structure, and the calls need not agree. Active and inactive are the calls of the source. The call rests on the fitted dose curve; in most records, active means well fitted cell-killing curve with a large enough effect in the repeat runs; inconclusive means weak or mixed curves, or effect the other way; inactive means flat fitted curve, though single readings scatter.
Potency means the concentration at half of the fitted maximal effect.

A short description of this assay: Human pregnane X receptor (PXR) small molecule agonists, qHTS cell viability counter screen (AID 1346977). Further: nearly all actives have a fitted effect of over 50% in size. Conditions: PXR-Luc HepG2 viability, CellTiter-Fluor, 24 h; series mostly up to 92.4 µM. From the text:
U.S. Tox21 Program National Center for Advancing Translational Sciences [NCATS] NIH Chemical Genomics Center [NCGC] U.S. Environmental Protection Agency [EPA] National Institutes of Environmental Health Sciences [NIEHS] National Toxicology Program [NTP] U.S. Food and Drug Administration [FDA] Tox21 Assay Overview: The human pregnane X receptor (hPXR) regulates the expression of several drug metabolizing enzymes and induction of these proteins is a major mechanism for developing drug resistance in cancer. One such key enzyme catalyzing the drug metabolism is cytochrome P450 3A4 (CYP3A4). Changes in CYP3A4 expression affect drug metabolism, thereby reducing the therapeutic efficacy and altering toxicological response to a drug and which finally causes adverse drug interaction. To screen Tox21 libraries for compounds that activate hPXR-mediated CYP3A4 gene expression, PXR-Luc HepG2 cells were used. Also cytotoxicity of the compounds was tested in parallel by measuring the cell viability using CellTiter-Fluor assay system in the same wells.
Tox21 Assay Protocol Summary: PXR-Luc HepG2 cells were dispensed at 2,000 per well in 5uL of assay medium containing 5% charcoal-stripped FBS into white solid bottom 1536-well plates (Corning Life Sciences, Corning, NY) using a Multidrop Combi (Thermo Scientific, Waltham, MA) dispenser. The assay plates were incubated at 37 C and 5% CO2 for 5hr, and then 23nL of compounds dissolved in DMSO and positive control were transferred using a Pintool station (Wako, San Diego, CA). The assay plates were incubated at 37C and 5% CO2 for 24hr. For cytotoxicity read, after 23hr incubation at 37C, 1uL CellTiter-Fluor reagent (Promega Corporation, Madison, WI) was added to each well of the assay plates using Flying Reagent Dispenser (FRD, Aurora Discovery, San Diego, CA). After 1hr incubation at 37C and 5% CO2, the fluorescence signal was quantified using a ViewLux plate reader (PerkinElmer, Shelton, CT).
For the molecule `O=C(O)CCCc1ccc(N(CCCl)CCCl)cc1`, the Potency entry is “inactive”.
With `OCc1ccco1` the entry was “inactive”.
For `FC(F)(F)c1ccc(Cl)cc1` the value was “inactive”; for `CN1C(=O)CCS(=O)(=O)C1c1ccc(Cl)cc1` (stereo not given), “inactive”.
As for `CCCCC(CC)C(=O)Cl` (stereo not given), the Potency result was “inactive”.
For `C=CC#N`, the Potency entry is “inactive”.
For the molecule `CC(C)(C)C(=O)CCl`, the Potency entry was “inactive”.
Regarding `C[C@H]1C(=O)O[C@@H]2CCN3CC=C(COC(=O)[C@](C)(O)[C@]1(C)O)[C@H]23`, the Potency result is “inactive”.
With `Cc1ccc(N=C=O)cc1N=C=O` the entry was “inactive”; with `O=[N+]([O-])c1ccc(Cl)c(Cl)c1`, “inactive”.
For `Cc1cccc(C)c1N` the value was “inactive”; for `Cc1ccccc1N`, “inactive”.
For the molecule `CNC(=O)O/N=C(\SC)C(=O)N(C)C`, the Potency result is “inactive”.
With `OC[C@@H](O)[C@H]1O[C@@H]2O[C@H](C(Cl)(Cl)Cl)O[C@@H]2[C@H]1O` the entry was “inactive”.
For the molecule `c1ccc2c(c1)CCCC2`, the Potency result was “inactive”.
With `Nc1cc(Cl)cc(Cl)c1` the entry was “inactive”; with `CC(C)CCCCCCOC(=O)c1ccccc1C(=O)OCCCCCCC(C)C`, “inactive”; with `CC(=O)C1CCOC1=O` (stereo not given), “inactive”.
Take `CCCCCCCCCCCCCCCCCC(=O)O`: the Potency result was “inactive”.
For `Oc1ccc(Cl)cc1` the value was “inactive”; for `O=C/C=C/c1ccccc1`, “inactive”; for `Cc1cccc(N)c1C`, “inactive”.
Regarding `O=C(O)C(Br)Br`, the Potency result is “inactive”.
As to `CN(C)C(=O)Cl`, the Potency result was “inactive”.
With `Nc1ncc([N+](=O)[O-])s1` the entry was “inactive”.
With `COP(=S)(OC)Oc1ccc(SC)c(C)c1` the entry was “inactive”; with `O=C(O)C1C(C(=O)O)C2(Cl)C(Cl)=C(Cl)C1(Cl)C2(Cl)Cl` (stereo not given), “inactive”; with `N#Cc1cccc(C#N)c1`, “inactive”.
Take `COC(=O)Nc1cccc(OC(=O)Nc2cccc(C)c2)c1`: the Potency result is “inactive”.
For `Cc1cc(Cl)ccc1OC(C)C(=O)O` (stereo not given) the value was “inactive”.
`N#CN=C(N)N`: the Potency entry was “inactive”.
`Cc1ccc(N)cc1`: the Potency result is “inactive”.
For `ClCCOCCCl` the value was “inactive”; for `CNC(=O)O/N=C/C(C)(C)SC`, “inactive”.
For `CCOP(=S)(OCC)Oc1ccc([N+](=O)[O-])cc1` the value was “inactive”; for `Nc1ccc(N)cc1`, 54.5 µM (active) and inactive.
With `CC12CC1(C)C(=O)N(c1cc(Cl)cc(Cl)c1)C2=O` (stereo not given) the entry was “inactive”; with `C=CCN=C=S`, “inactive”.
For the molecule `Nc1nc(N)nc(NC2CC2)n1`, the Potency result is “inactive”.
Turning to `Cl[C@H]1OCCO[C@@H]1Cl`, the Potency result was “inactive”.
